This is a sample that favours compounds with a hit; in the whole collection about 28% have one here.
CYP2C9 act – CYP2C9 (human) activation. hit rate 1.4% among 96,000. AID 1024. recombinant CYP2C9, luciferin-H conversion, luminescence; stronger effect = higher value; factor 1 = untreated enzyme, 0 = blocked. activation factor at 5 µM;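 active means activation factor of 2 or more for CYP2C9 at a 5 µM dose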;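 further: 0 = sulfaphenazole-blocked wells and 1 = vehicle-only wells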
Target sequence (P11712 whole entry, looked up): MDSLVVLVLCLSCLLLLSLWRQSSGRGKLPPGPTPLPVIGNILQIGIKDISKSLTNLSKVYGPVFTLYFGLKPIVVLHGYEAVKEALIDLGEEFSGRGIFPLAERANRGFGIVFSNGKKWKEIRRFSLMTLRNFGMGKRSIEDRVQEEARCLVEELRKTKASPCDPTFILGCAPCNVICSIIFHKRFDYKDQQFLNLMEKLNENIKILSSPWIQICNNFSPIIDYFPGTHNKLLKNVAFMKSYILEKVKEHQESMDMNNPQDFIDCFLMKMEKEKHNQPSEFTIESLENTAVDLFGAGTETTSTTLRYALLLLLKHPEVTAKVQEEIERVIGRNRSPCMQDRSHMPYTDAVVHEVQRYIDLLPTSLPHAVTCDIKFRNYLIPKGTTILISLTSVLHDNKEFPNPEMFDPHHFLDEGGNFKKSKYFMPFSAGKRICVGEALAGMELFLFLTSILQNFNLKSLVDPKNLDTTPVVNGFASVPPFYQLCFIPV
PLK1 PBD inh – blocks phosphopeptide binding to human Plk1 polo box domain; P53350; Plk1 PBD phosphopeptide binding, fluorescence polarization; inhibition, %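 (tested at about 20 µM)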; hit rate 0.13% among 97,000; AID 693; in the data active means inhibition above about 34%, passing the limit was not always enough
PLK1 inh – inhibitors of human PLK1 kinase. recombinant PLK1 kinase, TR-FRET peptide phosphorylation. inhibition, % at 10 µM. hit rate 0.53% among 97,000. AID 619;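 active means inhibition of 50% or more in the single-concentration screen; inactive means inhibition below 50%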;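 further: 0% = DMSO max control and 100% = H-89 dihydrochloride min control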
CYP2C19 inh – human CYP2C19 inhibition; CYP2C19 Supersomes, luciferin-H EGE luminescence, 30 min; inhibition, % at 5 µM; hit rate 21% among 96,000; P33261; AID 778;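 active means CYP2C19 inhibition above a set limit at 5 µM in the primary screen, cut at about 50% in these data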;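 further: plate controls were negative control wells for no effect and 2.5 mM tranylcypromine positive control for full effect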
CYP2C19 act – activators of human cytochrome P450 2C19; P33261; recombinant CYP2C19, luciferin-H EGE luminescence; stronger effect = higher value; 0 = fully inhibited enzyme, 1 = untreated enzyme; activation factor at 5 µM; 96,000 tested, under 10 active;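 active means activation factor of at least 2 at 5 µM in the primary screen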;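 further: 0 = wells with 2.5 mM tranylcypromine and 1 = vehicle-only wells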
CYP2C9 inhib – inhibitors of human CYP2C9; P11712; CYP2C9 Supersomes, luciferin-H conversion, luminescence; inhibition, % at 5 µM; hit rate 20% among 96,000;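 active means blocking of liver enzyme CYP2C9 beyond about 50% at 5 µM, limit read from the data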
Active calls of the source: *; x = not tested or not shown.

SMILES | CYP2C9 act | PLK1 PBD inh | PLK1 inh | CYP2C19 inh | CYP2C19 act | CYP2C9 inhib
O=C(CNS(=O)(=O)c1ccc(Br)s1)N1CCC2(CC1)OCCO2 | 0.7 | -5 | -7 | 58* | 0.4 | 27
Cc1c(/C=N/O)c2ccccc2n1C | x | 1 | -6 | x | x | x
CCOC(=O)C1=C(N)Oc2cc(C)oc(=O)c2C12C(=O)N1c3c(cccc32)C(C)=CC1(C)C (stereo unspecified) | 0.8 | -15 | -2 | 53* | 0.5 | 16
CCN1C(=O)c2ccccc2Sc2ccc(C(=O)N3CCC4(CC3)OCCO4)cc21 | 0.2 | 22 | 4 | 6 | 0.9 | 83*
CC(NCc1ccc(Cl)c(Cl)c1)C(O)c1ccccc1 (stereo unspecified) | 0.6 | 15 | 5 | 100* | 0 | 42
CCCC(C)C1(CC)C(=O)NC(=Nc2ccc(F)cc2)NC1=O (stereo unspecified) | 0.4 | -7 | -2 | 17 | 0.8 | 58*
COc1ccc(CNCC(=O)N2CCC3(CC2)OCCO3)cc1 | 1 | x | x | 30 | 0.7 | -4
CC12CN3CC(C)(CN(C1)C31CCSCC1)C2=O | 1 | 14 | 6 | -3 | 1 | -2
CC(=NCc1cccnc1)c1c(O)n(Cc2ccccc2)c(=O)[nH]c1=O | x | 0 | 8 | x | x | x
CCCC1=C(C(=O)OCC)C2(C(=O)Nc3ccc(C)cc32)C(C#N)=C(N)O1 (stereo unspecified) | 0.5 | -17 | -10 | 62* | 0.4 | 51*
COc1ccc(CCNC(=O)c2c(N)n(CCN3CCOCC3)c3nc4ccccc4nc23)cc1OC | 0.2 | -15 | -1 | 54* | 0.5 | 83*
COC(=O)C(O)(c1c(C)[nH]n(-c2ccccc2)c1=O)C(F)(F)F (stereo unspecified) | 0.5 | -1 | -9 | 1 | 1 | 46
CCCCCn1c(N)c(C(=O)NCCN2CCOCC2)c2nc3ccccc3nc21 | 0.9 | -9 | -16 | 1 | 1 | 7
CCOc1ccc(-n2c(O)c(C=NCCN3CCNCC3)c(=O)[nH]c2=O)cc1 | 1.1 | -4 | -14 | 8 | 0.9 | -6
CC(=NCCN1CCCCC1)c1c(O)n(-c2ccc(Cl)cc2)c(=O)[nH]c1=O | 0.9 | 20 | -8 | 8 | 0.9 | 9
CCN(c1ccc(C(O)(C(=O)OC)C(F)(F)F)cc1)S(=O)(=O)c1ccccc1 (stereo unspecified) | 0.2 | x | x | 95* | 0 | 79*
Nc1c(C(=O)NCc2ccco2)c2nc3ccccc3nc2n1CCN1CCOCC1 | 0.4 | -16 | -4 | 35 | 0.6 | 61*
CCN(CC)CCCC(C)N=C(c1ccccc1)c1c(O)n(C)c(=O)n(C)c1=O (stereo unspecified) | 0.9 | -5 | -18 | -18 | 1.2 | 14
CCOc1ccc(N=Cc2c(O)n(C(C)(C)C)c(=O)[nH]c2=O)cc1 | 0.9 | 1 | -14 | 19 | 0.8 | 7
CC(NCc1ccccc1Cl)C(O)c1ccccc1 (stereo unspecified) | 1 | 5 | 4 | 96* | 0 | 1
COc1ccc(Cn2c(N)c(C(=O)NCc3ccco3)c3nc4ccccc4nc32)cc1 | 0.2 | -19 | 55* | 59* | 0.4 | 84*
CCCCn1c(N)c(C(=O)NCc2cccs2)c2nc3ccccc3nc21 | 0.7 | 3 | 5 | 14 | 0.9 | 28
CCOC(=O)C(O)(c1ccc(N(CC)S(=O)(=O)c2ccccc2)cc1)C(F)(F)F (stereo unspecified) | 0.3 | 19 | 5 | 61* | 0.4 | 74*
CCC(=NCc1cccnc1)c1c(O)n(Cc2ccccc2)c(=O)[nH]c1=O | 0.3 | -20 | -2 | 95* | 0 | 69*
COc1cccc(OC)c1C1=NCC(=O)Nc2c1oc1ccc(Br)cc21 | 0.3 | x | x | 40 | 0.6 | 65*
SMILES | CYP2C9 act | PLK1 PBD inh | PLK1 inh | CYP2C19 inh | CYP2C19 act | CYP2C9 inhib
CCCCCCn1c(N)c(C(=O)NCCN2CCOCC2)c2nc3ccccc3nc21 | 0.7 | 27 | -8 | 54* | 0.5 | 34
N[C@@H](Cc1c[nH]c2ccccc12)c1nnc(SCc2ccc(Cl)cc2)o1 | 0.6 | 6 | -1 | 66* | 0.3 | 44
COc1cccc(N2CCN(Cc3cccc(Cl)c3)CC2)c1 | 0.2 | -13 | -2 | 95* | 0.1 | 79*
Cn1c(O)c(/C=N/c2ncccn2)c(=O)n(C)c1=O | 1 | -24 | -9 | -1 | 1 | 4
CCCCn1c(O)c(C(CC)=NCc2cccnc2)c(=O)[nH]c1=O | 0.4 | -7 | -5 | 91* | 0.1 | 60*
CN1CCN(C(=O)COc2ccc3ccccc3c2Br)CC1 | 1.3 | x | x | 66* | 0.3 | -26
CC(=NCc1cccnc1)c1c(O)n(-c2ccccc2)c(=O)[nH]c1=O | 0.8 | 2 | -4 | 57* | 0.4 | 17
Nc1c(C(=O)NCc2ccco2)c2nc3ccccc3nc2n1Cc1ccc(F)cc1 | 0.7 | 5 | 43 | 23 | 0.8 | 28
COc1ccc(C2C(C(=O)N3CCC4(CC3)OCCO4)CC(=O)N2c2ccc(OC)cc2)cc1 (stereo unspecified) | 0.5 | x | x | 61* | 0.4 | 48
CCC(=NCCCn1ccnc1)c1c(O)n(Cc2ccccc2)c(=O)[nH]c1=O | 0 | -4 | -8 | 94* | 0.1 | 97*
COc1cccc(N2CCN(Cc3ccc(Cl)cc3)CC2)c1 | 0.3 | -2 | 12 | 88* | 0.1 | 72*
O=C1CN=C(c2ccccc2)c2oc3ccc(Br)cc3c2N1 | 0.9 | 9 | 8 | 2 | 1 | 12
O=c1c2ccccc2nc(-c2ccc(-c3ccccc3)cc2)n1-c1ccncc1 | 0.7 | 9 | -2 | -3 | 1 | 26
Cc1cc2c(s1)NC(=O)CN=C2c1cccs1 | 0.6 | -15 | 0 | 50* | 0.5 | 41
CC(=NCCN1CCOCC1)c1c(O)n(Cc2ccccc2)c(=O)[nH]c1=O | 1 | 4 | -10 | -10 | 1.1 | -4
COCCCn1c(N)c(C(=O)NCCC(C)C)c2nc3ccccc3nc21 | 0.7 | -23 | -10 | 5 | 1 | 26
COC(=O)C(O)(c1ccc(N(C)C(=O)OC(C)C)cc1)C(F)(F)F (stereo unspecified) | 0.8 | -21 | -10 | 46 | 0.5 | 16
CN(C)CC#CCC(O)(c1ccccc1)C1CCCC1 (stereo unspecified) | 0.8 | 8 | -14 | 55* | 0.5 | 20
CC(=O)N1CN2CN(C(C)=O)CC(C(=O)c3ccccc3)(C2)C1 | 1 | -5 | -8 | 5 | 1 | 3
Cc1cc(Cl)ccc1OCC(=O)N1CCN(C)CC1 | 1.1 | -5 | -12 | 28 | 0.7 | -5
COCCOC(=O)C1=C(N)Oc2c(c(=O)oc3ccccc23)[C@@]12C(=O)Nc1ccccc12 | 0.2 | x | x | -2 | 1 | 81*
C=CCn1c(O)c(C=NCCCOc2ccc(CC)cc2)c(=O)[nH]c1=S | x | -13 | -7 | x | x | x
CN(C)c1ccc(CN2CC=C(c3ccc(F)cc3)CC2)cc1 | 1.1 | 8 | -10 | 62* | 0.4 | -7

Screening results from PubChem.
